Screening results deposited in PubChem BioAssay by National Center for Advancing Translational Sciences (NCATS).
TR SRC2 fluor cs: alters Texas Red total fluorescence, flagging assay interference. Potency, µM (top dose mostly 106 µM), for the others: top-dose fluorescence change, negative = quenching. 280,000 tested, 0.29% active. TRb/SRC2 Texas Red total fluorescence interference; active = well fitted curve in either direction with a large enough effect; inconclusive = small, poorly fitted or top-dose-only effect
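Human TRb ligand-binding domain at 0.6 uM with 20 nM Texas Red SRC2 peptide in Tris buffer containing 1 uM T3 and 5% DMSO, incubated with compound 5 h at ambient temperature. Total fluorescence (555/632 nm) calculated as parallel + 2 × perpendicular.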
TRb-SRC2 inh: disrupts binding of human TR beta to SRC2; P10828; TRbeta-SRC2 peptide binding, fluorescence polarization; receptor liganded with 1 µM T3; Potency, µM (highest dose often 106 µM), inactives show at the top dose activity change, negative = inhibition, usual class: inhibitors; 280,000 tested, 0.065% active; AID 1469;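 also: plate controls were bound peptide for no effect and peptide without receptor for full effect; nearly all actives have a fitted effect of over 50% in size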
Target sequence (P10828 whole entry, looked up): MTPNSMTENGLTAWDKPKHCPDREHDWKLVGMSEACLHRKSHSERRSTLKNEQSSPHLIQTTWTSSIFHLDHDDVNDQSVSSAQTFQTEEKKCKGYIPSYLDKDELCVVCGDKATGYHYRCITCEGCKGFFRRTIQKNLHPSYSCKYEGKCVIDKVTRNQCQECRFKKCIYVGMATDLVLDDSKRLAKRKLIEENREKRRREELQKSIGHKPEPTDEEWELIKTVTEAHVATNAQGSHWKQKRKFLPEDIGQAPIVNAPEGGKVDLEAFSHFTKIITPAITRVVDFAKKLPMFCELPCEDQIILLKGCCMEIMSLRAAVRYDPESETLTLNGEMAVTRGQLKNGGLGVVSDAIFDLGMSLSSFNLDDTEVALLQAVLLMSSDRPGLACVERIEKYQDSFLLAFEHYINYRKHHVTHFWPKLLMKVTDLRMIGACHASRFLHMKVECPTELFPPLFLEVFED
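Fluorescence polarization of 20 nM Texas Red SRC2 peptide with 0.6 uM human TRb ligand-binding domain, in Tris buffer with 1uM T3 and 5% DMSO. Incubated 5 hr ambient; normalized to unbound and bound controls.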
Tau ThT inhib: tau fibrillization inhibition (ThT binding). P10636. recombinant tau K18 P301L, heparin-induced fibrillization, ThT fluorescence. Potency, µM (doses to about 57.4 µM), inactives show top-dose activity, negative = inhibition, actives largely listed as inhibitors. 270,000 tested, 2.1% active. AID 1460; also: nearly all actives have a fitted effect of over 55% in size
Target sequence (P10636 561-689 P618L limits assumed): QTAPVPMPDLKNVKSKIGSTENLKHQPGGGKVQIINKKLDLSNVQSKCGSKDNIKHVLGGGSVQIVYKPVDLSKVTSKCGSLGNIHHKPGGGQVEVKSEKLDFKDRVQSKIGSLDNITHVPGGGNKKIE
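ThT emission at 510 nm, taken 1 hr after adding 30 uM dye, quantifies aggregates formed when 20 uM heparin acts on human tau K18 P301L for 6 hr at 37 C.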
Tau FP inhib: tau fibrillization inhibition (FP). AID 1468. K18 P301L tau heparin fibrillization, Alexa594 FP, 6 h. Potency, µM (titrated, usually from 57.7 µM), for inactives: top-dose activity, negative = inhibition, hits mostly inhibitors. 280,000 tested, 0.39% active; also: nearly all actives have a fitted effect of over 55% in size
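Read-out: fluorescence polarization of Alexa 594-labeled tau (0.24 uM), 555 nm excitation, 632 nm emission. Mixtures held 15 uM unlabeled K18 P301L, compound and 20 uM heparin, pH 7 acetate buffer, incubated 6 hr at 37 C.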
Tau fluor cs: counter-screen for tau fibril formation inhibitors | Potency, µM (doses to about 57.7 µM), inactives show top-dose activity change, negative = decrease | 280,000 tested, 0.93% active | tau K18 P301L Alexa594 fluorescence, heparin fibrillization; also: nearly all actives have a fitted effect of over 55% in size
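Human tau K18 P301L (15 uM unlabeled, 0.24 uM Alexa 594-labeled) in 100 mM sodium acetate pH 7 with 20 uM heparin, 6 hr at 37 C. ThT 30 uM added, 1 hr ambient; Alexa 594 FP and total fluorescence read at 555/632 nm.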
Active calls of the source: *; ? = inconclusive; · = no result shown; ! = not confirmed by another sample; [ ] = dose if it differs, or a comment. The list is not random: actives were taken first. Their share in the collection is about 3%. Unless noted, calls follow the shape of the dose curve; as a rule, active = well fitted curve in the direction sought with a large enough effect; inconclusive = small, poorly fitted or top-dose-only effect, or another doubt; inactive = no such curve, though single readings can be large; an effect the other way counts as inactive or inconclusive. Unless noted, % is scaled to controls: 0 for no effect and ±100 for the full control effect; potency is read from the fitted curve at half-maximal effect.

SMILES | TR SRC2 fluor cs | TRb-SRC2 inh | Tau ThT inhib | Tau FP inhib | Tau fluor cs
Cc1sc(NC(=O)/C=C/c2ccco2)c(C(=O)O)c1C | -4% | -6% | ? | -4% | -7%
Cc1cc2cc(CNS(=O)(=O)c3ccccc3)ccc2n1C | 50µM*[fluorescent] | 45µM* | ? | -1% | -21%
O=S(=O)(NNc1nccc(C(F)(F)F)n1)c1cccc(Cl)c1Cl | 0% | -6% | 22µM* | ? | -18%
Cc1cccc(N=Cc2cc(Br)cc(Cl)c2O)c1 | 0% | -5% | 14µM* | -14% | -9%
Oc1c(N=NC(=S)Nc2ccccc2F)c2ccccc2n1Cc1ccccc1Cl | -2% | 1% | -19% | ? | ?
Cc1ccc(NS(=O)(=O)c2ccc(OCC(=O)Nc3cccc([N+](=O)[O-])c3)c(C)c2)cc1 | -1% | -4% | -4% | -7% | 14µM*[quencher]
CCOc1ccc(/C=C/C(=O)Nc2ccc(C(N)=O)cc2)cc1OC | 1% | -26% | 0% | -10% | -2%
Cc1ccc(CNC(=O)CCc2c(C)nc3c(-c4ccc(F)cc4)c(C)nn3c2C)cc1 | -8% | -2% | 9% | -1% | -2%
CN(C)c1ccc(N/C=C/C(=O)c2ccc(F)cc2)cc1 | 3% | -28% | 2µM* | -13% | ?
COC(=O)c1ccc(COc2ccc(/C=N/Nc3cccc(C(=O)O)c3)cc2)cc1 | -1% | 4% | 16µM* | -3% | ?
N=C1/C(=C/c2cccs2)C(=O)N=C2SN=C(SCc3ccccc3)N12 | -3% | 9% | 18µM* | 3% | ?
CC(=O)c1cccc(NC(=O)Cn2c(=O)oc3cc(S(=O)(=O)NCc4ccccc4)ccc32)c1 | -5% | 11% | -5% | ? | -5%
COCCNC(=O)CSc1nnc2c(Cl)cc(Cl)cn12 | 4% | -2% | 13µM* | 25µM* | -22%
C=CCSc1nnc2nc3c(nn12)c1cc(C)ccc1n3CC=C | 0% | 3% | 28µM* | 3% | -5%
O=c1/c(=C/c2ccccn2)sc2nc3ccccc3n12 | -1% | -17% | ? | ? | -16%
O=C(O)C1Nc2c(O)cccc2C2C=CCC12 (configuration not stated) | ? | 17% | 13µM* | ? | ?
Fc1ccc(-c2nc3cnccn3c2NC2CCCC2)cc1 | -2% | 5% | -7% | -6%[2.34 µM] | -8%
COc1ccc(NC(=O)c2cccnc2Nc2ccccc2)cc1 | -2% | 4% | -24% | -14% | 16µM*[quencher]
Cc1ccc(C2c3cccn3CCN2S(=O)(=O)c2ccc([N+](=O)[O-])cc2)cc1 (configuration not stated) | -1% | -2% | -9% | ? | ?
Cc1ccc2nc(CSc3nc(C)ccc3C#N)[nH]c2c1 | -9% | -11% | 11µM* | 2% | ?
Cc1ccc(N2C(=O)C(Cl)=C(N3CCOCC3)C2=O)cc1Cl | -1% | -4% | 14µM* | 22µM* | ?
C/C(=N\NC(=O)c1cc(-c2cccnc2)nc2ccccc12)c1ccc(O)cc1O | -1% | -1% | 7.9µM* | 20% | ?
COc1ccccc1-n1c(/C=C/c2c(C)n(C)c3ccccc23)nc2ccccc2c1=O | ? | 0% | ? | 9% | ?
COC(=O)c1ccc(C2C=C(c3ccc(Cl)cc3)Nc3nc4ccccc4n32)cc1 (configuration not stated) | 0.14µM*[quencher] | -27% | ? | 2% | -8%
CN(C)S(=O)(=O)Oc1cccc(C(=O)Nc2cccc(Cl)c2)c1 | -8% | 2% | -7% | ? | ?
SMILES | TR SRC2 fluor cs | TRb-SRC2 inh | Tau ThT inhib | Tau FP inhib | Tau fluor cs
COc1cc(CNc2ncnc3c2[nH]c2ccc(C)cc23)cc(OC)c1 | -3% | 8% | 13% | 15% | 16µM*[quencher]
CC1=CC(=O)c2c(O)ccc(O)c2C1=O | 22µM*[quencher] | -23% | ? | ? | ?
CCN(c1ccc(OC)cc1)S(=O)(=O)c1ccc2[nH]c3c(c2c1)CCCCC3 | -11% | 1% | -7% | 1% | 10µM*[quencher]
O=C1c2ccccc2-c2onc3ccc(N4CCCC4)c1c23 | 45µM*[fluorescent] | 40µM* | 8.9µM* | 28µM* | 10µM*[quencher]
CCCc1nn2c(N)c(/C=C3\C=Nc4ccccc43)c(=O)nc2s1 | -9% | -3% | 8.9µM* | -10% | ?
COc1ccc(-c2ccc(OC)c(C3C4C=CCC(C)C4C(=O)N3Cc3ccccc3)c2)cc1OC (configuration not stated) | -1% | 6% | · | · | ·
CC12C=C(/C=C/C=C/c3ccco3)C(C)(C1)C(/C=C/c1ccco1)CC2=O (configuration not stated) | -17%[11.2 µM] | 9%[11.2 µM] | ? | ? | -16%[11.6 µM]
Cc1nnc(NC(=O)c2sc3nc(-c4cccs4)cc(C(F)(F)F)c3c2N)s1 | 4% | 7% | 13µM* | 2% | -15%
COC(=O)c1cc(OC)c(OC)cc1NCC(=O)Nc1cccc(C(F)(F)F)c1 | -3%[53 µM] | 6%[53 µM] | ? | ? | 18µM*[quencher]
Cc1ccccc1NC(=S)NCCc1c[nH]c2ccccc12 | 0% | -1% | -13% | 6% | -22%
CC(C)c1ccc(NC(=O)C2CCCN2S(=O)(=O)c2ccc3nc(-c4ccccc4)[nH]c3c2)cc1 (configuration not stated) | -2% | 6% | 9% | 14µM* | 11µM*[quencher]
Cc1ccc2c(c1)S/C(=C/c1ccc[n+](C)c1)N2CCO | -1% | 4% | ? | -6% | -5%
COc1ccc2cc3c(N)c(C(=O)NCc4ccco4)sc3nc2c1 | -19% | 0% | 2.8µM* | 10% | ?
OCCN(CCO)c1ccc(C(c2ccccc2Cl)c2ccc(N(CCO)CCO)cc2Cl)c(Cl)c1 | -4% | 2% | ? | 17% | 11µM*[quencher]
Oc1c(C=C2N=c3ccccc3=N2)sc(=S)n1C1CCCC1 | ? | -1% | 4% | 1% | 2%
CN(C)/C=C/C(=O)/C=C/c1ccc(Cl)cc1Cl | -2% | 3% | ? | 0% | -7%
COc1ccc(N2CC(NC(=O)c3c(F)cccc3Cl)CC2=O)cc1OC (configuration not stated) | -1% | -3% | -5% | -2% | -3%
CCCCCCC1=Cc2cc(OC)c(OC)cc2C(C(C(C)=O)C(=O)OCC)O1 (configuration not stated) | -3%[11.2 µM] | 7%[11.2 µM] | -16%[11.5 µM] | 3%[11.6 µM] | -12%[11.6 µM]
COc1ccc(-c2csc(NC3=NCCCCC3)n2)cc1 | -3% | -1% | ? | 19% | -27%
CC1=NC(=O)C(N=Nc2cccc(C(=O)O)c2)N1c1ccccc1 (configuration not stated) | -7% | 2% | 16µM* | 4% | -15%
CCCSc1nnc2[nH]c(=O)cc(C)n12 | 0% | 4% | -17% | -5% | -12%
CCc1cc(SC#N)ccc1N | -1% | -2% | 13µM* | ? | -18%
